NS1 function inh = influenza NS1 inhibition; Potency, µM (series often up to 46.1 µM); actives 0.4% (n = 270,000); AID 2326; calls by dose curve; note: actives are rising curves; nearly all actives have a fitted effect of over 50% in size
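Growth recovery, yeast-based: influenza A NS1 expressed in S. cerevisiae causes slow growth, and suppressors are detected by OD600. The parent strain without NS1 is used as positive control.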
Shiga toxin inh = inhibitors of Shiga toxin in Vero cells; Vero cells, Shiga toxin protein synthesis inhibition reporter; inhibition, % at 38.7 µM; actives 9.2% (n = 290,000); AID 2315; in the data active = inhibition mostly above about 28%, no sharp cut-off; inactive = mostly below about 43%
AmpC detergent = AmpC beta-lactamase inhibition with detergent present. AmpC hydrolysis of nitrocefin, absorbance 480 nm, 0.01% Triton. Potency, µM (series often up to 114 µM), hits mostly inhibitors. AID 485294. actives 0.041% (n = 370,000); note: nearly all actives have a fitted effect of over 25% in size
Target sequence (P00811 whole entry, looked up): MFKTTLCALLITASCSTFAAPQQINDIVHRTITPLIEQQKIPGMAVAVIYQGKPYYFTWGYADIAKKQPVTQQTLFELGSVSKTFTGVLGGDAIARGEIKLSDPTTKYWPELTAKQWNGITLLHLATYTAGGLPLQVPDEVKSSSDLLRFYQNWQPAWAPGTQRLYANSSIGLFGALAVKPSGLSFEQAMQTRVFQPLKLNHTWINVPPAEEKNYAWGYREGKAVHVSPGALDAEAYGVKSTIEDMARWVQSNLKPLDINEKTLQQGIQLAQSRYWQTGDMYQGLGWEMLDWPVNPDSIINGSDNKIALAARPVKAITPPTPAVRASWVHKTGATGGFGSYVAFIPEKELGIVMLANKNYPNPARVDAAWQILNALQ
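20 mM phosphate pH 7.0 + 0.01% (detergent screen) or 0.0001% Triton X-100; 5.3 nM AmpC reagent; cpd preinc 15 min RT; nitrocefin (800 uM stock) to start; A480 q20 s × 4 min; Activity was normalised to no-enzyme and no-compound control wells.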
Cycloheximide cs = counter-screen hit for Shiga toxin inhibitors, cycloheximide | cell reporter, cycloheximide protein synthesis inhibition counterscreen | max response, % | actives 12% (n = 300,000); in the data active = max response mostly above about 13%, no sharp cut-off; inactive = mostly below about 14%; note: read at 38.3 µM for the half of the compounds with a filed dose
AmpC inh no detg = inhibitors of E. coli AmpC beta-lactamase without detergent; P00811; Potency, µM (highest dose often 57.1 µM), most hits filed as inhibitors; AmpC nitrocefin hydrolysis, absorbance 480 nm, 0.0001% Triton; actives 0.52% (n = 330,000); note: nearly all actives have a fitted effect of over 20% in size
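AmpC (5.3 nM in the dispensed reagent) in 20 mM phosphate pH 7.0 with 0.01% (detergent screen) or 0.0001% Triton X-100 was preincubated with compounds for 15 min at room temperature. Nitrocefin was then added from an 800 uM solution, and hydrolysis was followed at 480 nm.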
Hits are given with their value; i = inactive; ? = inconclusive; nt = no result shown; + = active, no number; [ ] = dose if it differs, or a comment. Shown is part of a subset that was picked to be rich in hits. Unless noted, calls come from the whole dose curve; as a rule, active = well fitted curve in the direction sought with a large enough effect; inconclusive = small, poorly fitted or top-dose-only effect, or another doubt; inactive = no such curve, though single readings can be large; an effect the other way counts as inactive or inconclusive.

SMILES	NS1 function inh	Shiga toxin inh	AmpC detergent	Cycloheximide cs	AmpC inh no detg
O=C(NCc1nc2ccccc2[nH]1)C1=C[C@H](c2ccccc2)C[C@H](OCc2ccc(CO)cc2)O1	i	i	i	15	i
Clc1ccc2c(N/N=C/c3ccccc3Br)ccnc2c1	i	i	i	i	i
COCC(=O)N1CCCC(C(=O)c2ccc(-c3ccccc3)c(F)c2)C1 (stereo not given)	i	i	i	28	i
COc1ccc(NC(=S)c2ccccc2)cc1	i	71	i	53	i
CC(NC(=O)C1CCN(C(=O)c2ccc(F)cc2)CC1)c1ccc(-n2ccnc2)cc1 (stereo not given)	nt	nt	i	nt	i
COc1ccc(N2CCN(C(=O)Cn3cnc4sc(C)c(S(=O)(=O)N5CCCCC5)c4c3=O)CC2)cc1	nt	nt	i	nt	nt
CNC[C@@H]1Oc2ccc(NC(=O)Nc3cccc4ccccc34)cc2C(=O)N([C@@H](C)CO)C[C@@H]1C	nt	nt	nt	nt	i
c1ccc(CCN(Cc2ccccc2)Cc2nc(C3CC3)no2)cc1	i	i	i	i	i
CC1Cc2nc(SCC(=O)Nc3ccc4c(c3)OCCO4)n(C)c(=O)c2S1 (stereo not given)	i	i	i	9.0	i
COCCCNC(=O)CC(=O)N/N=C\c1ccc(SC)cc1	i	i	i	i	i
CC(C)c1ccc(NC(=O)Nc2cnccn2)cc1	i	73	i	61	i
Cc1ccc(Oc2ncc(CN3CCOCC3)s2)cc1	i	61	i	24	i
Cc1ccc(C(=O)NCCSC(C)(C)C)cc1	i	i	?	43	i
Cc1nc2ccccc2c(=O)[nH]1	i	i	i	i	i
Cc1ccc(C(=O)NNC(=O)c2ccncc2)cc1[N+](=O)[O-]	nt	nt	i	nt	i
CSc1ccccc1C(=O)NCCSC(C)(C)C	i	i	i	i	i
COc1ccc2ccccc2c1-c1sc(Nc2ccccc2)n[n+]1-c1ccc(F)cc1	i	i	i	i	i
COc1cc(OC)cc(C(=O)Nc2ccc(C(=O)Nc3ccccc3OC)cc2)c1	nt	nt	nt	nt	i
O=C(NC1CCCCC1)c1ccc2c(c1)N(Cc1cccc(Cl)c1)C(=O)c1ccccc1S2(=O)=O	nt	nt	i	nt	nt
CC(C)OCCCN1CN(S(=O)(=O)c2cccc(Cl)c2)c2nc3ccccc3nc21	i	38	i	22	i
Cc1ccc(/C=N/NC(=O)c2cccs2)o1	i	162	i	40	i
Cc1c(Cl)ccc2sc(NC(=O)c3ccco3)nc12	i	83	i	67	i
CC(C)(C)SCCNC(=O)c1ccccc1	i	i	i	37	i
O=C(COC(=O)C1COc2ccccc2O1)NC(=O)Nc1ccc2c(c1)OCCO2 (stereo not given)	i	i	i	15	i
CCN(CC(=O)Nc1c(F)cccc1F)C(=O)C1CC(=O)N(CCc2ccc(OC)c(OC)c2)C1 (stereo not given)	nt	nt	i	nt	i
SMILES	NS1 function inh	Shiga toxin inh	AmpC detergent	Cycloheximide cs	AmpC inh no detg
COc1ccc(NC(=S)c2ccc(N(C)C)cc2)cc1	i	58	i	54	i
O=C(c1ccc(C(F)(F)F)cc1)C1CCCN(C(=O)CN2C(=O)CSC2=O)C1 (stereo not given)	i	53	i	25	i
COc1cccc(COc2cc3ccccc3nc2C)c1	i	58	i	17	i
COc1ccc(C(=O)C2CCCN(C(=O)c3cc(C)nc(C)n3)C2)cc1OC (stereo not given)	i	50	i	i	i
CCOc1cc2sc(N3CCC(C(=O)Nc4ccccc4Cl)CC3)nc2cc1Br	nt	nt	i	nt	nt
Cc1[nH]c(C)c(C(=O)/C=C/c2ccc([N+](=O)[O-])cc2)c1C	i	129	?	60	i
O=C(NC(=S)Nc1nc2ccc(F)cc2s1)c1ccco1	nt	90	i	32	i
CSCCNC(=O)c1ccc(C(C)(C)C)cc1	i	92	i	28	i
NC(=O)CSc1ncc(-c2ccccc2)[nH]1	i	79	?	14	i
Cc1cc(N/N=C/c2ccc([N+](=O)[O-])o2)nc2ccccc12	i	48	i	15	i
O=C(Nc1ccc2c(c1)CCC2)c1ccc(Br)o1	i	76	?	44	i
COc1ccc2nc(SCc3cccc(C)c3)nc(C)c2c1	i	61.7	?	27.2	i
COc1cc(-c2nnn(Cc3ccccc3C)n2)cc(OC)c1OC	i	i	i	i	i
Cc1ccc(/C=N/NC(=O)c2csc(C)c2)o1	i	+	i	23	i
COc1ccc(Cl)cc1NC(=O)CCCS(=O)(=O)c1nc(-c2ccc(OC)c(OC)c2)cc(C(F)(F)F)n1	nt	nt	i	nt	nt
CSc1ccccc1NC(=O)C(=O)c1c[nH]c2ccccc12	nt	117	i	42	i
COc1ccc(C(=O)C2CCCN(C(=O)c3ccc(F)cc3)C2)cc1OC (stereo not given)	i	i	i	i	i
COc1ccccc1C(=O)C1CCCN(C(=O)CN2CCCCC2=O)C1 (stereo not given)	i	i	i	19	i
Cc1nc2ccccc2cc1OCc1ccccc1	i	i	i	46	i
CN(C)c1ccc(-c2nnn(Cc3ccccc3Br)n2)cc1	i	i	?	17	i
Cn1c(=O)c(=O)n(C)c2cc(S(=O)(=O)NCCOc3ccccc3)ccc21	i	i	i	i	i
Cc1ccc(C)c(N2CCN(S(=O)(=O)c3cn(C)c(C)n3)CC2)c1	nt	nt	i	nt	nt
O=C(CNC(=S)NC(=O)c1ccco1)c1ccccc1	i	75	i	37	i
COCCn1c(SCC(=O)Nc2ccc3c(c2)OCCO3)nc2c(c1=O)SC(C)C2 (stereo not given)	i	30	i	23	i
O=C(CCc1nnc(CCc2c[nH]c3ccccc23)o1)NC1CCC1	i	180	i	53	i
SMILES	NS1 function inh	Shiga toxin inh	AmpC detergent	Cycloheximide cs	AmpC inh no detg
Clc1ccc(Cn2nnc(-c3ccccc3)n2)cc1	i	57	i	28	i
COC(=O)c1ccc(C(=O)Nc2ccc3nc(-c4ccncc4)[nH]c3c2)cc1	i	i	i	i	i
COc1ccc(/C=C/c2ccncc2)cc1	i	94.3	i	40.0	i
Cc1ccc(OCC(=O)N2CCc3ccccc3C2)cc1	i	i	i	i	i
O=C(COc1ccc(F)cc1)N1CCc2ccccc2C1	i	i	i	32	i
Nc1nnc(SCCOc2ccccc2)s1	i	27	i	17	i
O=C(CSc1nc2[nH]ncc2c(=O)[nH]1)Nc1ccccc1	nt	i	i	i	i
COC(=O)c1sccc1OCc1cccc(OC)c1	i	i	i	i	i
O=C(CSc1ncc(-c2ccccc2)[nH]1)Nc1ccccc1	i	i	i	i	i
O=C(COC(=O)C1COc2ccccc2O1)Nc1cccc(Cl)c1 (stereo not given)	nt	nt	i	nt	i
O=C(CSc1ncc(-c2ccc(F)cc2)[nH]1)N1CCCCC1	i	44	i	26	i
CC(=O)c1c(C)[nH]c(C(=O)Nc2nc(-c3ccc(Cl)cc3)cs2)c1C	i	i	i	i	i
Cc1ccc2nc(SCC(=O)N/N=C/c3ccco3)cc(C)c2c1	nt	i	?	i	i
CCOc1cc(C2C(C#N)=C(N)Oc3c2c(=O)oc2ccccc32)ccc1OC(=O)c1cccs1 (stereo not given)	i	i	?	i	15.8µM
CN(C)c1ccc(/C=C/[N+](=O)[O-])cc1	i	i	i	i	i
O=C(Nc1ccc([N+](=O)[O-])cc1)Nc1cnccn1	i	i	i	i	i

High-throughput results: PubChem BioAssay, National Center for Advancing Translational Sciences (NCATS)
